The results in this text go back to PubChem BioAssay (NCATS).

SMILES strings stand for the structures. Results filed as inconclusive are left out. Unmarked numbers belong to inactive results. Calls of active or inactive are those of the source. Calls follow the shape of the dose curve; as a rule, active = well fitted activation curve with a large enough effect in the signal ratio, with a control signal flat (not every such curve was filed as active); inconclusive = small, poorly fitted or top-dose-only effect, or effect the other way, or a change in a side signal; inactive = flat fitted curve, though single readings scatter; the % refers to the signal ratio.
Potency is read from the fitted curve at half-maximal effect.

The nature of the test: qHTS Assay for Identification of Small Molecule Agonists for Hypoxia Response Element Signaling Pathway (AID 914). As to activation: % of control where 0% means no effect. Conditions: ME-180 (cervical carcinoma) HRE-bla reporter, beta-lactamase ratio, CoCl2, 17 h; activation: active compounds read high. From the text:
NIH Molecular Libraries Screening Centers Network [MLSCN]
NIH Chemical Genomics Center [NCGC]
Hypoxia-inducible factor-1 (HIF-1) is the major hypoxia-regulated transcription factor that controls cellular responses to low oxygen concentration. HIF-1 is composed of two subunits: hypoxia responsive HIF-1 alpha and constitutively expressed HIF-1 beta, which is also known as aryl hydrocarbon receptor nuclear translocator. During hypoxic conditions, HIF-1 alpha heterodimerizes with HIF-1 beta and translocates into the nucleus where the HIF-1 complex binds to the hypoxia-response element (HRE) and activates expression of target genes such as VEGF (vascular endothelial growth factor). HIF-1 alpha protein levels are elevated in many solid tumors, including those of the cervix and brain. Within tumors, cells that are the greatest distance from blood vessels and therefore the most hypoxic express the highest levels of HIF-1 alpha. Therapeutic blockade of the HIF-1 signaling pathway in cancer cells therefore provides an attractive strategy for development of anticancer drugs.
Using a beta-lactamase reporter-gene under control of the hypoxia response element, a cell-based assay [CellSensor(TM) HRE-bla ME-180 developed by Invitrogen Corp.] was used to measure hypoxia-induced signaling. Library compounds were measured for their ability to positively modulate the action of EC50 CoCl2 on reporter gene activity. Compounds were screened in a titration series in 1536-well format. Positive modulators were identified based on the AC50 values derived from the screening data.
NCGC Assay Protocol Summary:
2500 cells/5uL in Opti-MEM medium containing 0.5% dialyzed FBS, 0.1 mM NEAA, 1 mM sodium pyruvate and 10 mM HEPES was dispensed into 1536-well plates and cells were cultured at 37 degrees Celsius overnight. Next day 23 nL of compounds or DMSO were delivered to each well using a pin tool, and 1uL of EC50 level of CoCl2, or EC100 level of CoCl2, or assay medium was added. And then the plates were incubated at 37 degrees Celsius for 17 hours. 1 uL of CCF4-dye mixture was added to each well. After incubated at room temperature for 2.5 hours the plates were measured on an EnVision plate reader at Excitation 405nm, Emission1=460nm and Emission 2=530nm. The %Activity was determined from the ratio of 460nm/530nm.
Regarding `CCOC(=O)C(C)(C)[C@H](O)C(C)C`, the activation is 11.4%.

For the molecule `O=c1c(-c2ccccc2)nc2cnc(N3CCNCC3)nc2n1Cc1ccc(F)cc1`, the Potency is 3.16 µM (active). As to `O=C1NC(=O)[C@@](Cc2ccccc2)(c2cccnc2)N1`, the activation is 5.55%. The same measure, in the same setting: then `O=C(O)/C=C\c1cnc[nH]1`, with -4.56%. Regarding `S=C1SCN(C2CCCCCCCCCCC2)CN1C1CCCCCCCCCCC1`, the activation is 24.8%. With `O=[N+]([O-])c1cccc(/C=N\NC2=CS(=O)(=O)C=C2)c1`, the activation is 1.06%.

Regarding `Cc1[nH]n(-c2ccc(S(=O)(=O)O)cc2)c(=O)c1N=Nc1ccccc1`, the activation was 27.8%. Still for that read-out and setting: then `O=C(O)c1ccc2c(c1C(=O)O)C(=O)OC2(c1ccc(O)cc1)c1ccc(O)cc1`, with 9.96%; and `CCO[P@]1(=O)OC[C@@H]2O[C@H](n3cnc4c(N)ncnc43)[C@H](O)[C@@H]2O1`, with 10.2%. In the case of `O=C(Nc1ccc2ncccc2c1)Nc1ccc2ncccc2c1`, the activation was -12.2%. As for `O=C(O)C1(Nc2ccc(Cl)cc2)CCCC1`, the activation is 0.664%. Still for that read-out and setting: then `O=C1Nc2ccccc2[C@]1(O)Cc1ccccn1`, with -8.99%. Turning to `CN1CCN(c2ncc3nc(-c4ccccc4)c(=O)n(Cc4ccc(F)cc4)c3n2)CC1`, the Potency is 3.16 µM (active). `O=c1c(-c2ccccc2)nc2cnc(N3CCOCC3)nc2n1-c1ccccc1`: the Potency was 3.16 µM (active). Regarding `CCN1CCC(O)([C@H](C(=O)O)c2ccccc2)CC1`, the activation was -12.7%. On the same count and under the same terms, with `Cc1ccc(S(=O)(=O)Nc2cc(=O)[nH]c3c2CCC3)cc1` the figure was 2.61%; with `Cc1c(NC(=O)Nc2c(Cl)cccc2Cl)c(=O)n(-c2ccccc2)n1C`, -3.31%; with `COc1ccc(-c2csc3c2[N+]2=CCC=C2C3=O)cc1`, 4.84%.

For the molecule `Nc1ccc(S(=O)(=O)NCCS(=O)(=O)O)cc1`, the activation is -1.31%. On the same count and under the same terms, with `O=C(O)C[C@H](Sc1ccccc1)c1ccccc1` the figure was -1.84%. In the case of `O=C(O)[C@@H]1[C@@H](C(=O)Nc2ncccn2)[C@@H]2C=C[C@@H]1O2`, the activation is 18.9%. Regarding `Cc1cc(=O)[nH]c2cc3oc4ccccc4c3cc12`, the activation is -6.85%. Still for that read-out and setting: then `O=c1[nH][nH]c(=S)c(=O)[nH]1`, with 5.24%; and `c1cc(CSc2ncnc3nc[nH]c23)ccn1`, with -3.44%.

In the case of `CC(C)(Oc1ccc(-c2cccc3ccccc23)cc1)C(=O)O`, the activation is -19.2%. As to `CN(C)C(=O)c1ccc(-c2nc(Nc3ccc(F)cc3)c3ccccc3n2)cc1`, the activation was 14.9%. The same measure, in the same setting: with `C=C1CC[C@H](O)C/C1=C/C=C1\CCC[C@]2(C)[C@H]1CC[C@H]2[C@@H](C)CCCC(C)C` the figure was -0.192%; with `O=c1c(CCc2ccccc2)nc2cnc(Oc3ccccc3)nc2n1C[C@H]1CCCO1`, -12.6%. On the same count and under the same terms, with `CN(C)C(=O)C1CCN(Cc2c[nH]c3ccccc23)CC1` the figure was 16.5%; with `COc1ccc(N(CC(=O)O)N=O)cc1`, 10.3%. For the molecule `COc1cccc(Nc2ncc3nc(-c4ccccc4)c(=O)n(C4CC4)c3n2)c1`, the Potency was 3.16 µM (active).

On to `Nc1nc(-c2cccs2)cs1`, for which the activation is -9.81%.

Turning to `O=C(C[C@@H](C(=O)O)N1CCOCC1)c1ccccc1`, the activation is 16%. For `COc1ccc2ccccc2c1/C=C\C(=O)c1ccccc1`, the activation is 22.5%. `COCCn1c(=O)c(-c2cc(F)cc(F)c2)nc2cnc(Oc3ccccc3)nc21`: the activation was 20.9%. For `c1ccc(-c2cnc(-c3ccc(-c4ncc(-c5ccccc5)o4)cc3)o2)cc1`, the activation was 15%.

On to `COc1ccc(NC(=S)Nc2ccccc2)cc1`, for which the activation is 8.18%. The same measure, in the same setting: then `CC1(C)[C@@H]2CC[C@]1(C)[C@@H](OC(=O)CSC#N)C2`, with -0.299%; and `Cc1cc(SCC(=O)c2ccc(Br)cc2)cc(C)[o+]1`, with 15.2%; and `O=C(O)CC[C@@]1(c2ccccc2)NC(=O)NC1=O`, with -0.349%.
